High-throughput results (PubChem)
Compounds with a hit are over-represented: about 11% of the library has one in this group of screens.
HTT aggregate: mutant huntingtin aggregation inhibition; 220,000 compounds, 1.1% hits; Potency, µM (titrated, usually from 46.1 µM), actives largely listed as inhibitors; PC12 HttQ103-GFP aggregates, Acumen cytometry, 40 h; note: nearly all actives have a fitted effect of over 60% in size
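Steps: seed 1500 PC12 HTTQ103-GFP cells/well; add tebufenozide, 100 nM final; add compound titration; add ATPLite reagent; quantify GFP aggregates by laser scanning cytometry.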
PNC assembly inh: blocks assembly of the perinucleolar compartment. activity change (PNC), negative = inhibition, % at 10 µM. 140,000 compounds, 3.1% hits. AID 2417. PC3M PTB-GFP, PNC prevalence imaging, 16 h; hits give low values;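 active = readout at or below -70, meaning at least 70% loss of cells showing the perinucleolar compartment, a nuclear body marking cancer cells; inconclusive = readout between -30 and a set limit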
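PC3M cells stably expressing PTB-GFP, 750–1000 cells/well, treated 16 h at 37 °C with compound (23 nl of library stock), in duplicate. After paraformaldehyde fixation and Hoechst stain, imaged at 20x; PNC prevalence scored by image analysis.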
ALDH1A1 inh: inhibitors of human aldehyde dehydrogenase 1A1; P00352; Purified ALDH1A1, NADH fluorescence, propionaldehyde substrate; Potency, µM (doses to about 75.3 µM), actives largely listed as inhibitors; 220,000 compounds, 7.3% hits; active = well fitted inhibition curve with a large enough effect, not every such curve was filed as active; inconclusive = small, poorly fitted or top-dose-only effect, or another doubt; inactive = no such curve, though single readings can be large or run the other way
Target sequence (P00352 whole entry, looked up): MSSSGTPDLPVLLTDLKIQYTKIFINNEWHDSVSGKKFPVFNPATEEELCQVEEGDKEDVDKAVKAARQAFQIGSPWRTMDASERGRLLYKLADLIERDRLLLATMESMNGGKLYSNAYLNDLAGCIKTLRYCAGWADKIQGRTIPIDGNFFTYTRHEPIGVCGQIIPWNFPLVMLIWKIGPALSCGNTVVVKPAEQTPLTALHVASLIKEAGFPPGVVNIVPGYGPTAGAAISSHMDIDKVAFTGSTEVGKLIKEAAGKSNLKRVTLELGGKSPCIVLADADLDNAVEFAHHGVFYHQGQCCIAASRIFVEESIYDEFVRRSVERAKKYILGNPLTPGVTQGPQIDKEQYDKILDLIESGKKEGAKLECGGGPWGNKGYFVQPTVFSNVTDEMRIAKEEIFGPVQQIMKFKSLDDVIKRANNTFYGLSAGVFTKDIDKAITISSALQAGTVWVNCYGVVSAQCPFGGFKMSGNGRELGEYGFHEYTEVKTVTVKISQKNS
HTT cytoprotect: cytoprotection in Huntington HTT-Q103 PC12 cell model; 230,000 compounds, 0.14% hits; Potency, µM (titrated, usually from 56.4 µM), most hits filed as activators; PC12 HTT-Q103 induced, cytoprotection, ATP luminescence, 40 h; note: nearly all actives have a fitted effect of over 45% in size
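Compounds added alongside 100 nM tebufenozide, which induces toxic Q103 huntingtin exon 1-GFP in stable PC12 cells; surviving cells quantified by luminescent ATP measurement. Medium: phenol red-free DMEM, 5% equine and 5% calf serum.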
CBFb RUNX1 block: blocks binding between human CBF-beta and RUNX1; Q01196+Q13951; AlphaScreen CBFb-His/RUNX1-biotin binding, biochemical; Potency, µM (series often up to 59.8 µM), hits mostly inhibitors; 230,000 tested, under 10 active
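CBF-beta (His) and RUNX1 (biotin), 30 nM each; 20 min preassociation; + compound, 15 min; + beads 50 ng each (Ni, streptavidin), 90 min; RT; AlphaScreen read.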
HPGD inh: inhibitors of human 15-hydroxyprostaglandin dehydrogenase (HPGD) | 150,000 compounds, 4.3% hits | P15428 | AID 894 | Potency, µM, most hits filed as inhibitors | purified HPGD, NADH fluorescence kinetic, PGE2 substrate; active = well fitted inhibition curve with a large enough effect, not every such curve was filed as active; inconclusive = small, poorly fitted or top-dose-only effect, or another doubt; inactive = no such curve, though single readings can be large or run the other way
Target sequence (P15428 whole entry, looked up): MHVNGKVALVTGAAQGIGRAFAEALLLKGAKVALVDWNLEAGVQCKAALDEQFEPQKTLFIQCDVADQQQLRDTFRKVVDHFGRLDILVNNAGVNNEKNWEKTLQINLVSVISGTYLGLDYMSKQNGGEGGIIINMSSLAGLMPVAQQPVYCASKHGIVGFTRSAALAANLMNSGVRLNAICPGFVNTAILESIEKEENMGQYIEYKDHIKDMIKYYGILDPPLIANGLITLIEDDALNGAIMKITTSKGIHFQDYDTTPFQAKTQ
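20 nM HPGD preincubated 15 min at room temperature with compound in 50 mM Tris-HCl pH 8, 0.01% Tween 20. Started with 1 mM NAD+ and 30 uM prostaglandin E2; NADH fluorescence (360/450 nm) read 5 times over 30-s intervals, last minus first.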
Hits are given with their value; [ ] = another dose, or the depositor's remark. Unless noted, calls come from the whole dose curve; as a rule, active = well fitted curve in the direction sought with a large enough effect; inconclusive = small, poorly fitted or top-dose-only effect, or another doubt; inactive = no such curve, though single readings can be large; an effect the other way counts as inactive or inconclusive.

What do the screens show for `CC(C)c1ccc(NC(=O)CSc2n[nH]c(=O)n2-c2ccc3c(c2)OCCO3)cc1`?
HTT aggregate: inactive[9.22 µM]; ALDH1A1 inh: 11µM; HTT cytoprotect: inactive[10 µM]; CBFb RUNX1 block: inactive

What do the screens show for `COc1cc(/C=C2\SC(=S)N(CCC(=O)Nc3ccccc3)C2=O)cc(OC)c1OC`?
HTT aggregate: inactive[9.22 µM]; ALDH1A1 inh: inactive; HTT cytoprotect: inactive[10 µM]; CBFb RUNX1 block: inactive

What do the screens show for `CC1CCCCN1C(=O)C1CC(c2ccc(F)cc2)=NO1` (centres undefined)?
HTT aggregate: inactive; PNC assembly inh: inconclusive; ALDH1A1 inh: 0.32µM; HTT cytoprotect: inactive; CBFb RUNX1 block: inactive

Results for Cc1ccc(-n2c(C)cc(/C=N/NC(=O)c3ccncc3)c2C)c(C)c1 ?
HTT aggregate: inactive; PNC assembly inh: inactive; ALDH1A1 inh: 13µM; HTT cytoprotect: inactive; CBFb RUNX1 block: inactive; HPGD inh: inactive

How did O=C(NCc1ccc(N2CCCC2=O)cc1)NC1CCCCC1 do in these assays?
HTT aggregate: inactive; PNC assembly inh: inactive; ALDH1A1 inh: inactive; HTT cytoprotect: inactive; CBFb RUNX1 block: inactive; HPGD inh: 22.4µM

What do the screens show for `O=C(Nc1ccc(C(=O)N2CCOCC2)cc1)c1cccs1`?
HTT aggregate: inactive; PNC assembly inh: inactive; ALDH1A1 inh: inactive; HTT cytoprotect: inactive; CBFb RUNX1 block: inactive; HPGD inh: 14µM

What do the screens show for `Oc1ccc([C@@H]2CNCc3sccc32)cc1O`?
HTT cytoprotect: inactive[1.9 µM]

How did Clc1cc2c(c(CSC3=NCN(CC4CC4)CN3)c1)OCOC2 do in these assays?
ALDH1A1 inh: inactive[13.5 µM]; HTT cytoprotect: inactive[10 µM]; HPGD inh: inactive

How did NC(=S)N/N=C/c1ccccc1[N+](=O)[O-] do in these assays?
HTT aggregate: inactive[9.22 µM]; ALDH1A1 inh: 22.4µM; HTT cytoprotect: inactive[10 µM]; CBFb RUNX1 block: inactive

How did COC(=O)NC(c1cccc(C)c1)[C@]1(C(C)=O)CCCC1=O (some centres undefined) do in these assays?
ALDH1A1 inh: inactive[13.5 µM]; HTT cytoprotect: inactive[10 µM]; CBFb RUNX1 block: inactive[13.1 µM]

How did COc1cc(-c2ccc(N=Nc3ccc4c(S(=O)(=O)O)cc(S(=O)(=O)O)c(N)c4c3O)c(OC)c2)ccc1N=Nc1ccc2c(S(=O)(=O)O)cc(S(=O)(=O)O)c(N)c2c1O do in these assays?
ALDH1A1 inh: inconclusive; HTT cytoprotect: inactive; HPGD inh: 14µM

What do the screens show for `C[C@H]1Cc2c(COc3ccccc3)nc3c(c2CO1)CN(C(=O)C1CC1)CC3`?
ALDH1A1 inh: inactive[13.5 µM]; HTT cytoprotect: inconclusive; CBFb RUNX1 block: inactive[13.1 µM]; HPGD inh: inactive

What do the screens show for `O=C(NCC1CCCO1)c1cc(-c2ccc(Cl)cc2Cl)on1` (centres undefined)?
HTT aggregate: inactive; PNC assembly inh: inactive; ALDH1A1 inh: inconclusive; HTT cytoprotect: inactive; CBFb RUNX1 block: inactive; HPGD inh: 8.9µM

What do the screens show for `CCOC(=O)N/N=C1/C[C@@H](O)[C@@H](O)[C@@H]2[C@@H]3C(=O)N(Cc4ccc5c(c4)OCO5)C(=O)[C@H]3CC[C@H]12`?
ALDH1A1 inh: inactive[13.5 µM]; HTT cytoprotect: inactive[10 µM]; CBFb RUNX1 block: inactive[13.1 µM]

Results for CCCc1cc(=O)[nH]c(SCC(=O)CSc2nc(CCC)cc(=O)[nH]2)n1 ?
HTT aggregate: inactive; PNC assembly inh: inactive; ALDH1A1 inh: 14µM; HTT cytoprotect: inactive; CBFb RUNX1 block: inactive; HPGD inh: inactive

What do the screens show for `CC1C/C(=C/c2ccncc2)C(=O)/C(=C/c2ccncc2)C1` (centres undefined)?
HTT aggregate: inconclusive; ALDH1A1 inh: inactive; HTT cytoprotect: inactive; CBFb RUNX1 block: inactive

Results for Cc1ccc(S(=O)(=O)COCCN2CCN(S(=O)(=O)c3ccc(C)cc3)CCC2=O)cc1 ?
ALDH1A1 inh: inactive; HTT cytoprotect: inactive; CBFb RUNX1 block: inconclusive; HPGD inh: inactive

What do the screens show for `COc1ccc(CCN2C(=O)C3C4C=CC(C5CC45)C3C2=O)cc1OC` (centres undefined)?
HTT aggregate: inactive[9.22 µM]; ALDH1A1 inh: 3.98µM; HTT cytoprotect: inactive[10 µM]; CBFb RUNX1 block: inactive

How did O=C(c1ccco1)n1c(=S)nc2ccccn21 do in these assays?
HTT aggregate: inactive; PNC assembly inh: inactive; ALDH1A1 inh: 20µM; HTT cytoprotect: inactive; CBFb RUNX1 block: inactive; HPGD inh: 11.2µM

Results for NC(=O)CSc1nnc(-c2ccc(S(=O)(=O)N3CCCCC3)cc2)n1-c1ccccc1 ?
HTT aggregate: inactive[9.22 µM]; PNC assembly inh: inconclusive; ALDH1A1 inh: 15.8µM; HTT cytoprotect: inactive; CBFb RUNX1 block: inactive; HPGD inh: inactive

Results for Brc1ccccc1-c1nnc(CSc2nnnn2-c2ccccc2)o1 ?
HTT aggregate: inconclusive; PNC assembly inh: inactive; ALDH1A1 inh: 10µM; HTT cytoprotect: inactive; CBFb RUNX1 block: inactive; HPGD inh: 16µM

Results for c1ccc(-c2nnc(CSc3nc4ccccc4[nH]3)o2)cc1 ?
HTT aggregate: inactive; PNC assembly inh: inconclusive; ALDH1A1 inh: inactive; HTT cytoprotect: inactive; CBFb RUNX1 block: inactive; HPGD inh: 28µM

Results for CCNc1ncc2nc(-c3ccccc3)c(=O)n(Cc3cccs3)c2n1 ?
ALDH1A1 inh: inconclusive; HTT cytoprotect: inactive

Results for CC(C)c1ccc(NC(=S)Nc2ccc(OC(F)(F)F)cc2)cc1 ?
HTT aggregate: inactive; ALDH1A1 inh: inconclusive; HTT cytoprotect: inactive[10 µM]; CBFb RUNX1 block: inactive

How did O=C(O)C(O)C(O)C(O)C(O)C(=O)O (centres undefined) do in these assays?
ALDH1A1 inh: inactive; HTT cytoprotect: inactive; CBFb RUNX1 block: inactive; HPGD inh: inactive

What do the screens show for `Cc1ccc(O)c(C(=O)c2cnc3c(c2)COc2ccccc2-3)c1`?
HTT aggregate: inactive; PNC assembly inh: inconclusive; ALDH1A1 inh: inconclusive; HTT cytoprotect: inactive[10 µM]; CBFb RUNX1 block: inactive; HPGD inh: 13µM

Results for CCCc1cc(=O)[nH]c(SCC(=O)NC)n1 ?
HTT aggregate: inactive; PNC assembly inh: inactive; ALDH1A1 inh: inactive; HTT cytoprotect: inactive; CBFb RUNX1 block: inactive; HPGD inh: inactive

How did CCCCOc1ccc(C)cc1CN(CCO)CCO do in these assays?
HTT aggregate: inactive[9.22 µM]; PNC assembly inh: inconclusive; ALDH1A1 inh: inactive; HTT cytoprotect: inactive; CBFb RUNX1 block: inactive; HPGD inh: inactive

How did CC(C)c1nc2sc3c(=O)[nH]c(=S)[nH]c3c2c2c1CCC2 do in these assays?
HTT aggregate: inactive; PNC assembly inh: inactive; ALDH1A1 inh: inconclusive; HTT cytoprotect: inactive[10 µM]; CBFb RUNX1 block: inactive; HPGD inh: 16µM
